Screens deposited in PubChem BioAssay by NMMLSC.
Compounds with a hit are over-represented: about 2.5% of the library has one in this group of screens.
GRK2 aptamer HTS – human GRK2 inhibition via aptamer displacement | 330,000 compounds, 0.59% hits | inhibition of aptamer binding, % at 10 µM | P25098 | bead flow cytometry, FAM-aptamer displacement from GRK2;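 active = inhibition of aptamer binding above 40%, roughly 3 SD of noise, on plates passing a quality check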;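 also: median bead fluorescence of bound FAM aptamer so fluorescent compounds give negative values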
MEKK3 PB1 HTS – MEKK3-MEK5 PB1 interaction, increase or decrease | Q99759 | bead-based flow cytometry, Alexa488-MEK5 binding to MEKK3; actives lie on both sides; 0 = blocked by unlabeled MEK5, 100 = vehicle | binding response (% of control), % at 10 µM | 290,000 compounds, 1.4% hits;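 active = binding response more than 3 SD above or below the average of its plate-row segment, actives on both sides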;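 also: Alexa488 bead fluorescence after subtracting the streptavidin-only scavenger bead signal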
Target sequence (Q99759 whole entry, looked up): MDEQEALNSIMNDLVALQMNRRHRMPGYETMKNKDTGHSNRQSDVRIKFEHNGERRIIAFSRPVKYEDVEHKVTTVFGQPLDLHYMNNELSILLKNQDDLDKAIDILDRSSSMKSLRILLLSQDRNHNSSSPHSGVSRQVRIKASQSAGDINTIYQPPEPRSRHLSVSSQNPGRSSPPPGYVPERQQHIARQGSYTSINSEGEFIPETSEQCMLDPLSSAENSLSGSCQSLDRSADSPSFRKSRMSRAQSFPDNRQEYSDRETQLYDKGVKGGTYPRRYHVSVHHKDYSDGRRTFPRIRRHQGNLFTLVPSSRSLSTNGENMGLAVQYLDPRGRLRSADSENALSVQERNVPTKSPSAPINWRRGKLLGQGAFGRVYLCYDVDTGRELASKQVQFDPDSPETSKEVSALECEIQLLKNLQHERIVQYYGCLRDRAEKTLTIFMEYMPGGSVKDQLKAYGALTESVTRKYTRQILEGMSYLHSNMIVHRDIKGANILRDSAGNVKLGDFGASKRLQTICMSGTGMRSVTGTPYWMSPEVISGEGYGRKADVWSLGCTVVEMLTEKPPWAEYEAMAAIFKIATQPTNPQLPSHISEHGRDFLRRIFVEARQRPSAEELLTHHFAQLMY
MEKK2wt PB1 HTS – raises or lowers MEK5 binding to wildtype human MEKK2 PB1 domain; 290,000 compounds, 1.1% hits; binding response (% of control), % at 10 µM; AID 1531; bead flow cytometry, Alexa488-MEK5 binding to MEKK2 WT; actives lie on both sides; in the data active = binding response below about 67% or above about 130%
MEKK2mut PB1 HTS – signal of MEK5 binding to mutant human MEKK2 PB1 domain; bead flow cytometry, Alexa488-MEK5 binding to MEKK2 mutant; percent response, % at 10 µM; 290,000 compounds, 0.35% hits; AID 1530; in the data active = percent response above about 24%, passing the limit was not always enough
Numbers stand for hits; . = inactive; / = no result shown; [ ] = remark or other dose.

SMILES	GRK2 aptamer HTS	MEKK3 PB1 HTS	MEKK2wt PB1 HTS	MEKK2mut PB1 HTS
Cn1cc(CN2CCc3sccc3C2)c(-c2ccccc2F)n1	.	.	.	.
O=C(NCCc1ccccn1)c1cc(-c2ccc(Cl)c(Cl)c2Cl)nc2ccccc12	.	.	.	.
Cc1cc(=O)oc2cc(OC(C)C(=O)Nc3ccc(N4CCCCC4)cc3)ccc12 (stereo not drawn)	.	.	-1.0	.
Cn1ncc(C#N)c1NC(=O)C1CC(c2ccccc2Cl)=NO1 (stereo not drawn)	.	.	.	.
COc1ccc(-c2cc(C(=O)N/N=C(\C)c3cccnc3)c3ccccc3n2)cc1	.	.	.	.
O=C(CSc1nc(C(F)(F)F)cc(=O)[nH]1)N1CCOCC1	.	/	/	/
CC(C)N1CCc2c(sc(N)c2C#N)C1	.	.	2.0	.
Cc1ccc(C(C)C)c(OCc2nn(CC(=O)c3ccc(OC(F)F)cc3)c3[n+]2CCCCC3)c1	.	.	217	.
COC(=O)C/C=N/N=C1/NC(=O)/C(=C/C(=O)O)S1	.	.	1.0	.
Cc1ccc(S(=O)(=O)Nc2ccccc2)cc1C(=O)N1CCCC1	.	.	.	.
O=C(NC1CCCc2c1cnn2-c1ccc(F)cc1F)c1csnn1 (stereo not drawn)	.	.	.	.
C/C(=N\NC(=O)Cc1c(C)[nH][nH]c1=O)c1ccc(Cl)c(Cl)c1	.	.	.	.
CCOC(=O)c1ccc(N2C(=O)Cc3ccccc3C2=O)cc1	.	.	.	.
CCOC(=O)CCC(NC(=O)CCC(=O)NC(CCC(=O)OCC)C(=O)OCC)C(=O)OCC (stereo not drawn)	.	.	.	.
O=C(Nc1ccccc1C(=O)NCCCN1CCOCC1)c1ccc(F)cc1	.	1.0[inhibitor]	-2.0[inhibitor]	.
O=C(CSc1nc(O)c(-c2ccccc2)c(=O)[nH]1)N1CCOCC1	.	.	.	.
Nc1nnc(C(=O)c2ccccc2N)s1	.	.	.	.
CCOC(=O)Nc1ccc2c(c1)N(CCCN(C)C)c1ccccc1CC2	.	.	.	.
CCN(CC)c1ccc(N=Cc2c(C)[nH]c3ccccc23)cc1	.	75[inhibitor]	.	.
CCC(=O)NC(c1cccs1)c1cc([N+](=O)[O-])c2cccnc2c1O (stereo not drawn)	.	128	.	.
CCN1CCc2c(sc(N)c2C#N)C1	63	.	.	.
CC(=O)Nn1cnc2c(c1=O)C1(CCCC1)Cc1ccccc1-2	.	.	.	.
Brc1ccc(-c2ccc(C3Nc4cccc5cccc(c45)N3)o2)cc1	.	/	/	/
COc1ccc(CC(=O)OCC(=O)N2CCCc3ccccc32)cc1OC	.	/	/	/
Cc1cccc(S(=O)(=O)Nc2nc3ccccc3nc2OC(C)C)c1	58	.	.	.
SMILES	GRK2 aptamer HTS	MEKK3 PB1 HTS	MEKK2wt PB1 HTS	MEKK2mut PB1 HTS
O=C(Nc1ccc(Br)cc1)c1cccc(S(=O)(=O)Nc2ccccn2)c1	.	.	.	.
Oc1c(N=Nc2ccccn2)ccc2ccccc12	.	.	36	.
Cc1ccc2c(c1)C1CCCC3C1N2CC(=O)N3Cc1ccccc1 (stereo not drawn)	.	.	18	.
CC(C)(C)c1ccc(/C=N/NC(=O)C(=O)NCCCN2CCOCC2)cc1	.	.	.	.
O=C(CNS(=O)(=O)c1ccc2ccccc2c1)OCc1csc(-c2ccccc2)n1	100	.	.	.
O=C(NNC(=O)c1ccccc1F)c1cccc(S(=O)(=O)N2CCc3ccccc32)c1	.	/	/	/
CCOc1cccc2cc(C(=O)N3CCc4ccccc43)c(=O)oc12	.	.	5.0	.
O=C(O)c1cc(O)c2c(c1)[C@@H]([C@H]1c3cc(C(=O)O)cc(O)c3C(=O)c3c(O[C@@H]4O[C@H](CO)[C@@H](O)[C@H](O)[C@H]4O)cccc31)c1cccc(OC3O[C@H](CO)[C@@H](O)[C@H](O)[C@H]3O)c1C2=O (stereo partly drawn)	97	/	/	/
CC1CC(C)CN(CCCNC(=O)c2ccc3c(c2)N(Cc2ccccc2)C(=O)c2ccccc2S3=O)C1 (stereo not drawn)	.	.	145	.
Cc1cccc(C)c1OCC(=O)N/N=C/c1ccncc1	42	.	.	.
COc1ccc(NC(=O)C2CC(=O)N=C(N)S2)cc1 (stereo not drawn)	.	.	-11	.
CN(C)[C@@H]1C(=O)C(C(=O)NCN2CCCC2)=C(O)[C@@]2(O)C(=O)C3=C(O)c4c(O)cccc4[C@@](C)(O)C3CC12 (stereo partly drawn)	/	.	26[inhibitor]	.
